From PubChem
Rows were chosen to be rich in hits. Some 2.7% of all compounds tested hit in one or more screens of this group.
A549 tox = Nrf2 qHTS screen for inhibitors: counterscreen for cytotoxicity; AID 504648, 2011; 390,000 compounds, 0.16% hits; A549 ARE-Fluc cells, CellTiter-Fluor viability, 18-24 h; Potency, µM (highest dose often 46 µM), for the others: at the highest dose activity change, negative = cytotoxicity, hits mostly inhibitors; further: potency means the concentration at half of the fitted maximal effect; on the % scale 0 is the no-effect control and ±100 the full control effect
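A549 ARE-Fluc cells in 5% FBS OPTI-MEM, 5000 cells/well, rested 2 h then exposed to compounds in concentration-response for 18-24 h at 37 °C. Viability by CellTiter-Fluor fluorescence (Ex 405/Em 525) after 30 min; luciferase luminescence (BugLite, 15 min, RT) read afterwards.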
Nrf2 inh = Nrf2 qHTS screen for inhibitors; A549 ARE-Fluc reporter, luciferase luminescence, 18-24 h; Potency, µM (top dose mostly 46 µM), for inactives: at the highest dose activity change, negative = inhibition, actives largely listed as inhibitors; 360,000 compounds, 2.1% hits; AID 504444, 2011; further: potency means the concentration at half of the fitted maximal effect; on the % scale 0 is the no-effect control and ±100 the full control effect; nearly all actives have a fitted effect of over 60% in size
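Nrf2 function is reported as luminescence of an ARE-controlled luciferase in A549 cells. Compounds were tested at several concentrations, and a CellTiter-Fluor read on the same wells flagged cytotoxicity.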
LDHA block = qHTS assay for inhibitors of human lactate dehydrogenase; L-lactate dehydrogenase A chain (Homo sapiens), P00338; purified LDHA, NADH/diaphorase-resazurin fluorescence; hits give low values; activity change, % (values are at about 110 or 230 µM); 480,000 compounds, 0.15% hits; in the data active means activity change below about -30%; inconclusive means mostly about -25% to -30%;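 further: plate controls were DMSO wells for no effect and wells without enzyme for full effect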
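LDH5 2 nM; NADH 0.06 mM, pyruvate 0.2 mM; 200 mM Tris pH 7.4, EDTA, Tween-20; 5 min RT. Detection: diaphorase 0.133 mg/mL + resazurin 37 µM, fluorescence ex540/em590 at 0 and 20 min; normalized to enzyme-free and DMSO wells.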
ERG Ets-DNA blk = qHTS for Small Molecule Inhibitors of the ERG Ets/DNA interaction; Transcriptional regulator ERG (Homo sapiens), P11308; fluorescence polarization, His-ERG Ets domain / labelled DNA; Potency, µM (top dose mostly 76.9 µM), inactives show top-dose FP activity, negative = inhibition, actives largely listed as inhibitors; 370,000 compounds, 0.028% hits; AID 624246, 2012; active means well fitted inhibition curve with a large enough effect in the polarisation, with a control signal flat; inconclusive means small, poorly fitted or top-dose-only effect, or effect the other way, or a change in a side signal; inactive means no such curve, though single readings can be large or run the other way; the % refers to the polarisation;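 further: polarization taken with two DNA probes labelled with fluorescein and Texas red; potency means the concentration at half of the fitted maximal effect; % of control where 0% means no effect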
Target sequence (P11308 whole entry, looked up, the tested form may be a part): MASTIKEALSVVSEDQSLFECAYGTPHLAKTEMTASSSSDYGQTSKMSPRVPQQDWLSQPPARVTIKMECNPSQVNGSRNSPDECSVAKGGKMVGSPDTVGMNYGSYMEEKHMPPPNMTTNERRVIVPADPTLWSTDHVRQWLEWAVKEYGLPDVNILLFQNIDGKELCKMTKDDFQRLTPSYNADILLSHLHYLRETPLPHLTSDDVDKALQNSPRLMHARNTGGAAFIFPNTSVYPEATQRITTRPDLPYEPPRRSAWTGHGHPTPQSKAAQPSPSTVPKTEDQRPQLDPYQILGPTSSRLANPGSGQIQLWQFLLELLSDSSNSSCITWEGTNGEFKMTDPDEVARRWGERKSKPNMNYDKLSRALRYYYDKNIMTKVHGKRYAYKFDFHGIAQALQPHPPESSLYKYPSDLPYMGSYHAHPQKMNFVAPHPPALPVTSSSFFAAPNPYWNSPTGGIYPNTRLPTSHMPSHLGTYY
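His-tagged ERG Ets domain (1 uM in the protein solution; 300mM KCl, 50mM Tris-HCl, 1mM EDTA, 1mM DTT, pH 7.5) received compound, then a probe mix of 5 nM fluorescein-DNA and 100nM Texas-615-DNA. Fluorescence polarization was read for both dyes.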
12-LOX inh = Primary qHTS assay for inhibitors of human arachidonate 12S-lipoxygenase (ALOX12): Round 2; Polyunsaturated fatty acid lipoxygenase ALOX12 (Homo sapiens), P18054; purified 12hLO, xylenol orange hydroperoxide absorbance; Potency, µM (highest dose often 108 µM), without a hit: at the highest dose activity change, negative = inhibition, usual class: inhibitors; 580,000 compounds, 1.1% hits; AID 1671190, 2021; further: potency means the concentration at half of the fitted maximal effect; on the % scale 0 is the no-effect control and ±100 the full control effect
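Purified human 12hLO at 150 nM in 25 mM Hepes, 0.01% Triton X-100, pH 7.0, preincubated 15 min at room temperature with compound. Reaction started with 40 uM arachidonic acid, 30 min at room temperature. Hydroperoxide measured by Fe-xylenol orange, 573/405 nm absorbance ratio.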
Nrf2 activator = qHTS of Nrf2 Activators; Potency, µM (highest dose often 46.1 µM), for inactives: at the highest dose activation, actives largely listed as activators; AREc32 ARE-luciferase reporter (MCF7-derived line), luminescence, 24 h; AID 624171, 2012; 410,000 compounds, 0.31% hits; further: potency means the concentration at half of the fitted maximal effect; % of control where 0% means no effect; nearly all actives have a fitted effect of over 65% in size
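Luciferase luminescence (Steady-Glo, 30 min at room temperature) served as the read-out of ARE activation in AREc32 cells treated with compounds for 24 hr at 37 deg C.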
Active calls of the source: *; ! = not active in a repeat. Unless noted, the call rests on the fitted dose curve; in most records, active means well fitted curve in the direction sought with a large enough effect; inconclusive means small, poorly fitted or top-dose-only effect, or another doubt; inactive means no such curve, though single readings can be large; an effect the other way counts as inactive or inconclusive.

For FC(F)(F)c1ccccc1N/N=C/c1cccnc1 the results were A549 tox 3%, Nrf2 inh inconclusive, LDHA block 2, ERG Ets-DNA blk 2%, 12-LOX inh inconclusive and Nrf2 activator 0%.
For CCCCNc1oc(/C=C/c2ccc(OC)c(OC)c2)nc1C#N the results were LDHA block -3 and 12-LOX inh -9%.
N#Cc1c(-c2ccco2)c2c([nH]c1=S)CCCC2 was read as A549 tox 6%, Nrf2 inh inconclusive, LDHA block -2, ERG Ets-DNA blk -8%, 12-LOX inh 32µM* and Nrf2 activator 0%.
Screening COc1cccc(S(=O)(=O)N2CCCN(C)c3ccccc32)c1 returned 12-LOX inh 22µM*.
For CC1=C(C(=O)OC2CCCCCC2)C(c2cccc(Cl)c2)CC(=O)N1 (configuration not stated) the results were A549 tox 1%, Nrf2 inh 16µM*, LDHA block -5, ERG Ets-DNA blk 5%, 12-LOX inh 0% and Nrf2 activator 0%.
For COc1ccc(N2CCN(C(=O)c3ccc(N(C)S(=O)(=O)c4ccc(C)cc4)cc3)CC2)cc1 the results were A549 tox -10%, Nrf2 inh 18µM*, LDHA block -5, ERG Ets-DNA blk -3%, 12-LOX inh -15% and Nrf2 activator 1%.
NC(=S)NN=C1c2cc(OCCN3CCOCC3)ccc2-c2ccc(OCCN3CCOCC3)cc21 was read as A549 tox 16µM*, Nrf2 inh 16µM*, LDHA block 1, ERG Ets-DNA blk -4% and Nrf2 activator -2%.
Screening O=C1C2CC=C(Cl)CC2C(=O)N1CC1OCCc2ccccc21 (configuration not stated) returned A549 tox -8%, Nrf2 inh inconclusive, LDHA block -5, ERG Ets-DNA blk -4%, 12-LOX inh 20µM* and Nrf2 activator 2%.
For Cc1cc(OCC(=O)Nc2cccc(S(=O)(=O)N3CCCCC3)c2)ccc1Cl the results were A549 tox -5%, Nrf2 inh -4%, LDHA block 0, ERG Ets-DNA blk -2%, 12-LOX inh 4% and Nrf2 activator 3%.
For CC(C)c1ccc(NC(=O)Cn2cc(C#N)c3ccccc32)cc1 the results were LDHA block 5 and 12-LOX inh -22%.
CN(Cc1ccccc1N1CCOCC1)C(=O)c1ccc2c(c1)S(=O)(=O)c1ccccc1C2=O was read as LDHA block 4 and 12-LOX inh 15%.
For CCCS(=O)(=O)c1ncc(Cl)c(C(=O)N(Cc2ccccc2)Cc2ccco2)n1 the results were A549 tox inconclusive, Nrf2 inh 16µM*, LDHA block 0, ERG Ets-DNA blk 9%, 12-LOX inh -22% and Nrf2 activator inconclusive.
Screening CCc1nnc(NS(=O)(=O)c2ccc(NC(=S)NC(=O)c3ccc(OC)c(OC)c3)cc2)s1 returned A549 tox 9%, Nrf2 inh 6%, LDHA block -12, ERG Ets-DNA blk -5%, 12-LOX inh 8.9µM* and Nrf2 activator 0%.
`COc1ccc(/C=N/Nc2nc3ccccc3[nH]2)cc1OC` gave A549 tox 8%, Nrf2 inh 23%, LDHA block -3, ERG Ets-DNA blk -4%, 12-LOX inh -20% and Nrf2 activator 9%.
O=S(=O)(NCCO)c1ccc2c(c1)Cc1cc(S(=O)(=O)NCCO)ccc1-2 was read as A549 tox 5%, Nrf2 inh 12%, LDHA block -4, ERG Ets-DNA blk -5%, 12-LOX inh 14% and Nrf2 activator -1%.
`COc1cccc(/C=C/C(=O)c2ccccc2C)c1OC` gave LDHA block 3 and 12-LOX inh 9%.
For Cn1c(N/N=C/c2c[nH]c3ccccc23)nc2ccccc21 the results were A549 tox -12%, Nrf2 inh 10%, LDHA block -2, ERG Ets-DNA blk 1%, 12-LOX inh 45µM* and Nrf2 activator 0%.
CCOC(=O)c1sc2nc(C(C)N3CCC(C)CC3)[nH]c(=O)c2c1C (configuration not stated) was read as LDHA block -17 and 12-LOX inh -5%.
`Cc1nc2c(ccc3c(C)c(C)[nH]c32)s1` gave LDHA block 6 and 12-LOX inh 28µM*.
Screening CC1CCC(NC(=O)COc2ccc(C(=O)c3ccccc3)cc2)CC1 (configuration not stated) returned A549 tox 4%, Nrf2 inh 18µM*, LDHA block 1, ERG Ets-DNA blk 3%, 12-LOX inh 0% and Nrf2 activator 0%.
For CC(NC(=O)C1CCCCC1)C1CCCO1 (configuration not stated) the results were LDHA block -1 and 12-LOX inh 10%.
`COc1cc(C2C(C#N)=C(N)N(Nc3ccccc3)C3=C2C(=O)CC(C)(C)C3)ccc1OCc1ccccc1` (configuration not stated) gave A549 tox inconclusive, Nrf2 inh 23µM*, LDHA block -8, ERG Ets-DNA blk 2%, 12-LOX inh 3% and Nrf2 activator 3%.
Screening O=C(COc1cccc(-c2nnc3n2CCCC3)c1)N1CCN(c2ccccc2F)CC1 returned 12-LOX inh -5%.
For CCc1nnc(NS(=O)(=O)c2ccc(NC(=S)NC(=O)c3ccncc3)cc2)s1 the results were A549 tox 7%, Nrf2 inh 0%, LDHA block 0, ERG Ets-DNA blk 2%, 12-LOX inh inconclusive and Nrf2 activator 0%.
Screening CCN(CC)S(=O)(=O)c1ccc(/C=C/C(=O)Nc2ccc(F)cc2F)cc1 returned A549 tox -3%, Nrf2 inh inconclusive, LDHA block -1, ERG Ets-DNA blk -1%, 12-LOX inh -6% and Nrf2 activator 3%.
